Assay [1] can be described thus: qHTS assay to identify small molecule antagonists of the estrogen receptor alpha (ER-alpha) signaling pathway using the BG1 cell line in the presence of 0.1 nM 17-beta-estradiol - cell viability counter screen (AID 1259241). Further: nearly all actives have a fitted effect of over 40% in size. Further: potency means the concentration at half of the fitted maximal effect. The gist of the method: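 VM7Luc4E2, 4,000 cells/well, phenol red-free medium + 10% charcoal-stripped FBS; 24 hr plating; cpd + 0.1 nM E2 final, 22 hr 37C/5% CO2; CellTiter-Fluor 30 min, fluorescence.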

Assay [2] can be described thus: qHTS assay to identify small molecule antagonists of the androgen receptor (AR) signaling pathway using the MDA cell line in the presence of 0.5 nM R1881 - cell viability counter screen (AID 1259242). Further: nearly all actives have a fitted effect of over 45% in size. Further: potency means the concentration at half of the fitted maximal effect. The gist of the method: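 Fluorescence from CellTiter-Fluor, which reports protease activity of live cells, was read 30 min after reagent addition to MDA-kb2 cells that had been incubated 16 hr with compound and 0.5 nM R1881.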

Assay [3] has as its target Androgen receptor (Homo sapiens) (UniProt P10275). Description: qHTS assay to identify small molecule antagonists of the androgen receptor (AR) signaling pathway using the MDA cell line in the presence of 0.5 nM R1881 (AID 1259243). Further: nearly all actives have a fitted effect of over 50% in size. Further: potency means the concentration at half of the fitted maximal effect. The essentials:
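Inhibition of R1881 (0.5 nM final) induced reporter signal was measured in human MDA-kb2 cells; note the MMTV promoter also responds to GR. Exposure lasted 16 hr at 37C.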

The target in assay [4] is Estrogen receptor (Homo sapiens) (UniProt P03372). In words: qHTS assay to identify small molecule antagonists of the estrogen receptor alpha (ER-alpha) signaling pathway using the BG1 cell line in the presence of 0.1 nM 17-beta-estradiol (AID 1259244). Further: nearly all actives have a fitted effect of over 50% in size. Further: potency means the concentration at half of the fitted maximal effect. The essentials:
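Quantitative high-throughput screen in VM7Luc4E2 cells: compound plus 0.1 nM E2 (final), 22 h, 37C, 5% CO2; ONE-Glo added, 30 min room temperature, luminescence measured.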
Background: In qHTS, concentration-response curves come from the screen itself.

Assay [5] is described as follows: qHTS assay to identify small molecule HDAC inhibitors - cell viability counter screen (AID 1259365). Further: nearly all actives have a fitted effect of over 50% in size. Further: potency means the concentration at half of the fitted maximal effect. The gist of the method: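 Luminescence from CellTiter-Glo, developed 30min at room temperature, reports viability of wild-type HCT-116 cells treated 2hr with compounds at 37 C and 5% CO2 after overnight plating.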
Assay [6] can be described thus: qHTS assay to identify small molecule agonists of the sonic hedgehog signaling (Shh) pathway - cell viability counter screen (AID 1259366). Further: nearly all actives have a fitted effect of over 50% in size. Further: potency means the concentration at half of the fitted maximal effect. The essentials: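 Cytotoxicity counter screen run in the same wells as the Shh reporter assay. NIH/3T3 cells carrying a Gli1 response element–driven luciferase were treated with DMSO-dissolved compounds for 24hr, and live-cell protease activity was measured with CellTiter-Fluor.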

Assay [7] can be described thus: qHTS assay to identify small molecule antagonists of the sonic hedgehog signaling (Shh) pathway - cell viability counter screen (AID 1259367). Further: nearly all actives have a fitted effect of over 55% in size. Further: potency means the concentration at half of the fitted maximal effect. The essentials: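 Seed 3T3 Gli1-Luc cells at 2,000 per well; incubate 4 hr; add compound in DMSO, then conditioned medium; incubate at 37C with 5% CO2; add CellTiter-Fluor after 23 hr; read fluorescence 1 hr later.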
Assay [8] in a line: qHTS assay to identify small molecule agonists of the sonic hedgehog signaling (Shh) pathway (AID 1259368; calls by dose curve;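 further: NIH/3T3-derived 3T3Gli1-Luc cells carrying a stable Gli1-driven firefly luciferase reporter; series mostly up to about 92 µM; nearly all actives have a fitted effect of over 15% in size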). The essentials: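 Luminescent signal was taken as a measure of Gli1-controlled luciferase expression in stably transfected NIH/3T3-derived cells that had been treated for 24 hr with compounds delivered in DMSO.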
Assay [9] is described as follows: qHTS assay to identify small molecule agonists of the androgen receptor (AR) signaling pathway in the presence of an antagonist - cell viability counter screen (AID 1259379). Further: nearly all actives have a fitted effect of over 25% in size. Further: potency means the concentration at half of the fitted maximal effect. The gist of the method: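 In MDA-kb2 cells (human breast carcinoma, MMTV-luciferase), compounds at 15 concentrations plus 3.0uM nilutamide; 16 hr, 37C, 0% CO2; CellTiter-Fluor fluorescence read for viability.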

The nature of assay [10]: qHTS assay to identify small molecule agonists of the estrogen receptor beta (ER-beta) signaling pathway - cell viability counter screen (AID 1259380). Further: nearly all actives have a fitted effect of over 30% in size. Further: potency means the concentration at half of the fitted maximal effect. The gist of the method: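 Viability of ER-beta-UAS-bla HEK293T cells was determined by CellTiter-Glo luminescence following 16 hr treatment with test compounds at 37C.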
Assay [11] concerns the target Androgen receptor (Homo sapiens) (UniProt P10275). In words: qHTS assay to identify small molecule agonists of the androgen receptor (AR) signaling pathway in the presence of an antagonist (AID 1259381; calls by dose curve; further: nearly all actives have a fitted effect of over 15% in size; further: potency means the concentration at half of the fitted maximal effect). The essentials: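 Here, 15-concentration compound series were pin-transferred onto MDA-kb2 MMTV-luciferase cells already dosed with nilutamide (3.0uM final). After 16hr at 37C, ONE-Glo was added and luminescence read 30min later at room temperature.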

Assay [12] in a line: qHTS assay to identify small molecule antagonists of the estrogen receptor beta (ER-beta) signaling pathway - cell viability counter screen (AID 1259382). Further: nearly all actives have a fitted effect of over 55% in size. Further: potency means the concentration at half of the fitted maximal effect. The essentials: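 Tox21 10K library tested in qHTS format on ER-beta-bla HEK293T cells stimulated with 1nM E2; 16 hr treatment at 37C. Same-well CellTiter-Glo luminescence served as the cell viability measure.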
The target of assay [13] is Estrogen receptor (Homo sapiens) (UniProt P03372). In words: qHTS assay to identify small molecule agonists of the estrogen receptor alpha (ER-alpha) signaling pathway in the presence of an antagonist (AID 1259383; calls by dose curve; further: top concentration of the series differs between compounds; nearly all actives have a fitted effect of over 15% in size). The gist of the method: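 In VM7Luc4E2 cells, 4,000 per well, compounds at 15 concentrations were co-incubated 22hr at 37C with 10.0nM final ICI-182,780. Luminescence from the stably transfected 4×ERE-luciferase reporter was recorded 30min after ONE-Glo addition.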
Sequence of Estrogen receptor (Homo sapiens) (P03372 whole entry, looked up): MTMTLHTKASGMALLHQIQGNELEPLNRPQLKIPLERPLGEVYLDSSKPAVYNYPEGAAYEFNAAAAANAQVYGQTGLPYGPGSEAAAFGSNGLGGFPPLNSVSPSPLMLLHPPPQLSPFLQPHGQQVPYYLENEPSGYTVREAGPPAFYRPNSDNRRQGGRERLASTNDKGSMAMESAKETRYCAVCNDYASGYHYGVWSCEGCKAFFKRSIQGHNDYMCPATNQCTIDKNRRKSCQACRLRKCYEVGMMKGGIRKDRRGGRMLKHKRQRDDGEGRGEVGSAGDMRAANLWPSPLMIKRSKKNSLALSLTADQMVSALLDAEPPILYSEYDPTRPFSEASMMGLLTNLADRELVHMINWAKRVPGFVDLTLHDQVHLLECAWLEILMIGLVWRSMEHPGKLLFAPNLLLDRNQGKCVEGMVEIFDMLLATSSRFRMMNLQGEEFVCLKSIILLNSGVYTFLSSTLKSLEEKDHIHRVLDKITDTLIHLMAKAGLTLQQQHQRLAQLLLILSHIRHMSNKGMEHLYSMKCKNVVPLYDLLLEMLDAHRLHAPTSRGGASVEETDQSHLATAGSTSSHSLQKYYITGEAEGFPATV

Assay [14] can be described thus: qHTS assay to identify small molecule HDAC inhibitors (AID 1259364). Further: top concentration of the series differs between compounds; nearly all actives have a fitted effect of over 45% in size. The gist of the method:
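Endogenous HDAC class I/II activity was measured in wild-type HCT-116 cells by HDAC-Glo luminescence after 2 h compound treatment.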

The nature of assay [15]: qHTS assay to identify small molecule antagonists of the sonic hedgehog signaling (Shh) pathway (AID 1259369; calls by dose curve; further: nearly all actives have a fitted effect of over 45% in size; further: potency means the concentration at half of the fitted maximal effect). The essentials:
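Screening used 3T3Gli1-Luc cells at 2,000 per well, compounds delivered in DMSO, and conditioned medium as agonist stimulus; plates incubated 24hr at 37 C and 5% CO2 before a 30min luciferase step.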

The target of assay [16] is Estrogen receptor beta (Homo sapiens) (UniProt Q92731). In words: qHTS assay to identify small molecule agonists of the estrogen receptor beta (ER-beta) signaling pathway (AID 1259377; active means well fitted activation curve with a large enough effect in the signal ratio in the repeat runs, not every such curve was filed as active; the % refers to the signal ratio). The gist of the method:
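HEK293T ER-beta-UAS-bla; 2% charcoal-stripped FBS; cells pre-incubated 6 hr, compound 16 hr, 37C/5% CO2; LiveBLAzer B/G FRET substrate 2 h RT; fluorescence intensity read.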

The target is the same in assay [17]. In words: qHTS assay to identify small molecule antagonists of the estrogen receptor beta (ER-beta) signaling pathway (AID 1259378; active means well fitted inhibition curve with a large enough effect in the signal ratio in the repeat runs, not every such curve was filed as active; the % refers to the signal ratio; further: potency means the concentration at half of the fitted maximal effect). The gist of the method: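 ER-beta-UAS-bla HEK293T cells in 2% charcoal-stripped FBS medium treated with compound plus 1nM final 17-beta-estradiol for 16 hr at 37C. Beta-lactamase reporter read by FRET substrate fluorescence after 2 hours at room temperature.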

The nature of assay [18]: qHTS assay to identify small molecule agonists or antagonists of the thyroid stimulating hormone receptor (TSHR) signaling pathway - wild type cell line counter screen (AID 1259384; calls by dose curve). The gist of the method: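 Wild-type Hek293 cells, 800/well, 18 h at 37C, then compound with Ro20-1724 for 30 min RT. cAMP by HTRF (cAMP-d2/anti-cAMP cryptate), 1 h RT, fluorescence read. 15 concentrations, triplicates.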

For assay [19], the target named is Thyrotropin receptor (Homo sapiens) (UniProt P16473). Description: qHTS assay to identify small molecule antagonists of the thyroid stimulating hormone receptor (TSHR) signaling pathway (AID 1259385; calls by dose curve; further: nearly all actives have a fitted effect of over 20% in size). The essentials:
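TSHR-HEK293 cells (800/well) plated 18 h, then compounds with Ro20-1724 and TSH at 1.5 ng/mL final, 30 min at room temperature. cAMP quantified by HTRF (cAMP-d2/anti-cAMP-cryptate, 1 h); 15 concentrations in triplicate.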

Assay [20] can be described thus: qHTS assay to identify small molecule phospholipidosis (PLD) inducers (AID 1259344; active means well fitted curve in the direction sought with a large enough effect; an effect the other way counts as inactive or inconclusive). The essentials: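 Quantitative HTS in HepG2: compound plus LipidTOX Red dye for 24 h, paraformaldehyde fixation with Hoechst 33342, widefield high-content imaging; amiodarone as positive and DMSO as negative control.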

Inconclusive results are not listed. Calls of active or inactive are those of the source. Unless noted, the call rests on the fitted dose curve; in most records, active means well fitted curve in the direction sought with a large enough effect in the repeat runs; inconclusive means weak or mixed curves; inactive means no such curve, though single readings can be large; an effect the other way counts as inactive or inconclusive.

Sequence of Thyrotropin receptor (Homo sapiens) (P16473 whole entry, looked up): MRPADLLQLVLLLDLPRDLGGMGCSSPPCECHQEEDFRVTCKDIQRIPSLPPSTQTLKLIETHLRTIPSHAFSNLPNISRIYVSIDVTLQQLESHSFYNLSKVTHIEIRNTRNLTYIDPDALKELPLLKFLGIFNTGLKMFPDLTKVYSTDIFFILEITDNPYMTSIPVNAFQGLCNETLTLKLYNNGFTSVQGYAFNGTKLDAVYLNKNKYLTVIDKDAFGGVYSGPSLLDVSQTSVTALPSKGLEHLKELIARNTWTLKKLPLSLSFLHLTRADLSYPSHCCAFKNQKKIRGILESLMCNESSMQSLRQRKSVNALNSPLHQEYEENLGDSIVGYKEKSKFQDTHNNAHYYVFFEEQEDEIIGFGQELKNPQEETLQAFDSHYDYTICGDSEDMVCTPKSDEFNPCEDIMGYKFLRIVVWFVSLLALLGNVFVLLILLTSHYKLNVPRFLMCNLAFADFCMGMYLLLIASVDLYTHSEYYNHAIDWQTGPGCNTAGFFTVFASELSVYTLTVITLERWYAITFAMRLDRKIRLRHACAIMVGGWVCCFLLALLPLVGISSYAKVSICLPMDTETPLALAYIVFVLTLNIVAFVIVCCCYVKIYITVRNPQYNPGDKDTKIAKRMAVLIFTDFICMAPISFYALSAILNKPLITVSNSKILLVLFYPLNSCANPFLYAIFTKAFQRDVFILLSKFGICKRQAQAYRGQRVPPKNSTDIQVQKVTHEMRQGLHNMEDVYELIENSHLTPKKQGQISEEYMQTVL
Sequence of Androgen receptor (Homo sapiens) (P10275 whole entry, looked up): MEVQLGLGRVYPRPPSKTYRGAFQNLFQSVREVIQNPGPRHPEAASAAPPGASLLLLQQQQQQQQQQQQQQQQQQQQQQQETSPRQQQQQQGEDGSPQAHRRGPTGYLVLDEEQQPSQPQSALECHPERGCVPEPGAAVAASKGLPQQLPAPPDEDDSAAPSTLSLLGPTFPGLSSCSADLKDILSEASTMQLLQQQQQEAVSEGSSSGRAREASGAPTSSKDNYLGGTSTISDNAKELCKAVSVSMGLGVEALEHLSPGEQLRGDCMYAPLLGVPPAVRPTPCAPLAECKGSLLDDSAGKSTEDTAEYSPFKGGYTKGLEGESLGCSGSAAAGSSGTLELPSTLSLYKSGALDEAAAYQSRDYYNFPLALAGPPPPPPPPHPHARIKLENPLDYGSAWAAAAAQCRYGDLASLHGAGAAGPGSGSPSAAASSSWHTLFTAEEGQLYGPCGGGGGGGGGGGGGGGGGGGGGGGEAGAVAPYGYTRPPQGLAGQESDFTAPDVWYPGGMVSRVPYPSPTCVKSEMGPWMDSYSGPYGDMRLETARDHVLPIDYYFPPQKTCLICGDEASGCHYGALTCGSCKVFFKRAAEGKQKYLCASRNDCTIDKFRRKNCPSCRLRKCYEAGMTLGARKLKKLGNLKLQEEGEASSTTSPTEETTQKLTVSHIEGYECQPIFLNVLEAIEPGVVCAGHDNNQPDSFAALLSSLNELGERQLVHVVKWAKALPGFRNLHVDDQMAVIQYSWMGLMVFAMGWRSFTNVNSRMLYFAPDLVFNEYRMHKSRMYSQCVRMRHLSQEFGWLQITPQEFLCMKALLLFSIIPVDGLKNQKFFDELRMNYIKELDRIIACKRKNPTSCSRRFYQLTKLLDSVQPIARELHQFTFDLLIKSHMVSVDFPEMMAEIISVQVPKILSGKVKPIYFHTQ
Sequence of Estrogen receptor beta (Homo sapiens) (Q92731 whole entry, looked up): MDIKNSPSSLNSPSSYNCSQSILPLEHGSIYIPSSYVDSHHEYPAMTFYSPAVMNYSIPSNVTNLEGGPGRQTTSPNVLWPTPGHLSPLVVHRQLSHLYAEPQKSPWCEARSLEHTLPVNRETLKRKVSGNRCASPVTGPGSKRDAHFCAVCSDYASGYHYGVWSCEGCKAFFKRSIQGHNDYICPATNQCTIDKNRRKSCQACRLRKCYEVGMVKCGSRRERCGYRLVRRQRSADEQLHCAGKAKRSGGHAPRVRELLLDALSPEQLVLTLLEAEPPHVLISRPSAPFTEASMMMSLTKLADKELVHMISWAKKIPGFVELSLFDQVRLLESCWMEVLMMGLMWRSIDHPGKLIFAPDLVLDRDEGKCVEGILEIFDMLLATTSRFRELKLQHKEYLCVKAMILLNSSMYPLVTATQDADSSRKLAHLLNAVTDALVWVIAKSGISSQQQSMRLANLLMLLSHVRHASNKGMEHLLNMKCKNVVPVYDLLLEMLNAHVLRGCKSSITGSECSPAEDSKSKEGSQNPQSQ

As to `Oc1cc2ccccc2c2ccccc12`, the Potency in assay [1] is 21.7 µM (active); in [2], 19.3 µM (active); in [3], 10.9 µM (active); in assay [4] it was 15.4 µM (active); in assay [5], 24.3 µM (active); in [6], 4.33 µM (active). For the same molecule, the Potency in [7] is 6.86 µM (active); in assay [9], 13.7 µM (active); in assay [10], 5.45 µM (active); in assay [12], 7.7 µM (active). Further, the Potency result in assay [8], in assay [11] and in [13] was “inactive” throughout.

Take `O=C(O)c1ccc(Cl)c(Cl)c1`: the Potency result in assay [1], in [2], in assay [3], in assay [4], in [14] and in assay [6] was “inactive” throughout. Besides, the Potency result in assay [7], in assay [8], in [15], in assay [16], in assay [17] and in assay [9] was “inactive” each time. Further, the Potency result in assay [10], in assay [11], in assay [12] and in assay [13] was “inactive” each time. In assay [18], the molecule was called inactive.

Take `CCOC(=O)c1nc(C(Cl)(Cl)Cl)n(-c2ccc(Cl)cc2Cl)n1`: the Potency result in [1], in assay [2], in [4], in assay [14], in assay [6] and in assay [8] was “inactive” in each case. The Potency result in assay [9], in assay [11], in [13] and in assay [19] was “inactive” throughout. For the same molecule, the Potency was 61.1 µM (active) in [3]; 61.1 µM (active) in [7]; 54.5 µM (active) in assay [17]; 54.5 µM (active) in assay [10]; 61.1 µM (active) in assay [12]. For the same molecule, the result in [18] was inactive.

For the molecule `O=C1C=CC(=O)N1`, the Potency was 55.9 µM (active) in assay [1]; 49.8 µM (active) in assay [2]; 55.9 µM (active) in assay [4]; 5.59 µM (active) in [6]; 7.04 µM (active) in assay [7]; 1.58 µM (active) in assay [15]. The Potency is 28 µM (active) in assay [17]; 49.8 µM (active) in assay [9]; 55.9 µM (active) in assay [10]; 8.86 µM (active) in [11]; 28 µM (active) in assay [12]. Also, the Potency entry in [3], in assay [14], in assay [8] and in assay [13] was “inactive” throughout. For the same molecule, the call in [18] was inactive.

On to `CCCCCCCCCCCCCCCC(=O)OC[C@H](O)[C@H]1OC(=O)C(O)=C1O`, for which the Potency entry in [1], in assay [2], in [3], in assay [4], in assay [20] and in assay [14] was “inactive” each time. The Potency result in assay [5], in assay [6], in assay [7], in assay [8], in assay [15] and in [9] was “inactive” throughout. Further, the Potency entry in assay [11], in assay [13] and in [19] was “inactive” in each case. For the same molecule, in assay [10], the Potency is 43.3 µM (active). Further, in assay [18], the result was inactive.

As to `O=C(c1ccc(F)cc1)C1CCN(CCn2c(=O)[nH]c3ccccc3c2=O)CC1`, the Potency entry in assay [1], in assay [2], in assay [3], in assay [4], in [20] and in assay [14] was “inactive” in each case. Further, the Potency entry in [5], in assay [6], in assay [7], in assay [8], in assay [16] and in assay [17] was “inactive” in each case. The Potency result in assay [9], in assay [11], in [13] and in assay [19] was “inactive” in each case. For the same molecule, the outcome in assay [18] was inactive.

These data come from PubChem BioAssay (Tox21).
